Results on 14 compounds are retold here after PubChem BioAssay.

Activity calls are given as the source filed them.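 The calls were made as follows, unless noted: active = inhibition of the reporter signal at or above 50%; inactive = inhibition below 50%.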

Test [1] can be described thus: inhibitors of TNFa-induced NFkB p65 translocation, primary screen, imaging, HUVEC, MLSMR starter and 10KST1 sets (AID 438;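 active = inhibition above 20% together with a positive visual image hit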;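 also: compound added about 3h40 before a 20 min TNFalpha stimulation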;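 as to inhibition: signal is the nuclear over cytoplasmic p65 intensity ratio per well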). Conditions: HUVEC TNFa-induced p65 nuclear translocation; cell count: measured here: nuclei count (cytotoxicity indicator), at 2.08 µM; inhibition: at 2 µM, stronger effect = higher value, 0% TNFa-plus-vehicle, 100% no-TNFa wells.
A short description of test [2]: inhibitors of mutant huntingtin aggregation, primary screen, imaging, exon1htt(103Q)mCFP cells, high-content imaging (AID 483;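 active = visual image review flags a hit and inhibition of aggregation exceeds 20%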;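 also: compound exposure lasted 3 days before fixation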;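 as to nuclei count: percent of the per-plate median nuclei count of sample wells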). To be noted: exon1htt(103Q)mCFP cell line, aggregate imaging, at 2 µM; inhibition of aggregation: stronger effect = higher value; nuclei count: measured here: cell count, toxicity.
Test [3] can be described thus: inhibitors of E-selectin induction by TNFa, primary screen, imaging, HUVEC, immunofluorescence, MLSMR starter and 10KST1 sets (AID 487;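 active = visually confirmed hit in the image check and inhibition above 20%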;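 as to inhibition: signal is fraction of cell area covered by stained E-selectin grains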;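 as to nuclei count: 100% = median nuclei count of all wells on the same plate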). To be noted: HUVEC TNFalpha-induced E-selectin immunofluorescence imaging, at 2 µM; inhibition: stronger effect = higher value; nuclei count: measured here: cell number, toxicity.
In test [4] the target is Voltage-gated potassium channel subunit beta-2 (Rattus norvegicus) (UniProt P62483). Nature of the test: KvBeta enzyme negative modulators, primary screen, biochemical, NADPH fluorescence (AID 622;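 active = fluorescence slope higher than the sample average by over 3 SD, cut at about -0.22 in these data, passing the limit was not always enough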;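 also: slope of raw intensity against log time taken from 70 to 1610 s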). To be noted: recombinant KvBeta, 4-cyanobenzaldehyde reduction, at 10 µM, stronger effect = higher value.
Voltage-gated potassium channel subunit beta-2 (Rattus norvegicus), sequence (P62483 whole entry, looked up): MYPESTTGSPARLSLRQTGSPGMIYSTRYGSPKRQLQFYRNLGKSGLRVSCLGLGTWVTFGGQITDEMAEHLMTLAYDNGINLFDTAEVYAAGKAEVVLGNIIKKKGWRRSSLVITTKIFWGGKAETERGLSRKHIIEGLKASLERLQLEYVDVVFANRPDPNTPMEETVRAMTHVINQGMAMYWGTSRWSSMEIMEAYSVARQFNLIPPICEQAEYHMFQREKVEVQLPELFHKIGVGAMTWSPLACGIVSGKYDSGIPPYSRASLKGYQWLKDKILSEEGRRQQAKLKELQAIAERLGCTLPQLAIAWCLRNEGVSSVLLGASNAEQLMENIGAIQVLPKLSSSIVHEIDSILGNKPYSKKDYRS
The target is the same in test [5]. Nature of the test: KvBeta positive modulators, primary screen, biochemical, NADPH fluorescence (AID 623;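 active = NADPH fluorescence slope more negative than the mean of all samples by about 3 SD, 99.7% confidence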;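 also: fluorescence intensity change per second fitted from 20 to 320 s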). Conditions: Recombinant KvBeta, NADPH fluorescence decrease slope, 10 min; at 10 µM; stronger effect = lower value.
The target in test [6] is Alpha-2C adrenergic receptor (Homo sapiens) (UniProt P18825). Nature of the test: modulators of alpha2C/GIRK thallium flux, primary screen, cell-based, HEK293 alpha2C/GIRK1/2 (AID 624;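 active = fluorescence slope after compound addition differing from the mean of all screened samples at 99.7% confidence, in either direction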;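 also: slope of fluorescence ratio to pre-addition baseline per second over 15 to 24 s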). To be noted: thallium flux BTC fluorescence, at 10 µM, actives lie on both sides.
Alpha-2C adrenergic receptor (Homo sapiens), sequence (P18825 whole entry, looked up): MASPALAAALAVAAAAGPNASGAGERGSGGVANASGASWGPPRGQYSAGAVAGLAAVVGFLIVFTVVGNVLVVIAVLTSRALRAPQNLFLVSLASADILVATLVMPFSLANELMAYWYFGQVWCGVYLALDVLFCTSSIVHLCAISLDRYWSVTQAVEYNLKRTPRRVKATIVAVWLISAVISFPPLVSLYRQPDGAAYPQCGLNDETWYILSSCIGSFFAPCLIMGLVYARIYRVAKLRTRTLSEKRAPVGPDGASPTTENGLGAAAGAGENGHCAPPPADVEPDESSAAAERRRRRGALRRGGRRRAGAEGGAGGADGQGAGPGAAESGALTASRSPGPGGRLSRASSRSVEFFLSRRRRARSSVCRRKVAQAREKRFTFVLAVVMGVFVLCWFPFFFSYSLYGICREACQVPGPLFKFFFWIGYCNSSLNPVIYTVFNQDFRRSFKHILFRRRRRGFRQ
A short description of test [7]: inhibitors of Sendai virus-induced IRF3 signaling, primary screen, TLR/RLR signaling modifier project, cell-based, Sendai virus stimulus, luciferase, 10K MLSCN set (AID 602276;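 active = inhibition at or above 50% at 10 µM; inactive = inhibition below 50%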;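 also: firefly luciferase from ISG56 promoter only with Renilla not read in this screen; 0% = Sendai virus plus DMSO and 100% = medium plus DMSO without virus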). To be noted: HEK293 RL24 IRF3 luciferase reporter, at 10 µM, stronger effect = higher value. (Reporter assays use an easily measured gene product as a stand-in for the process of interest.)
Test [8] is described as follows: inhibitors of poly I:C-induced TLR3 signaling, primary screen, cell-based, poly I:C stimulus, luciferase, 10K MLSCN set (AID 602277). To be noted: HEK293-TLR3 RL24 IRF3 luciferase reporter, at 10 µM, stronger effect = higher value.

On to `O=C(CCN1C(=O)C2C3C=CC(C3)C2C1=O)NC1CCCc2ccccc21` (centres undefined), for which the cell count in test [1] was found to be 411. Also, the inhibition was 7.3% (inactive) in test [1], -138% (inactive) in test [3], 10.7% (inactive) in test [7] and 30.7% (inactive) in test [8]. The inhibition of aggregation in test [2] is 4.3% (inactive). Further, the nuclei count in test [2] and in test [3] was 104% in each case. Also, in test [4], the fluorescence slope was -0.441 (inactive). Also, in test [5], the NADPH fluorescence slope is -1.7e-05 (inactive). For the same compound, the slope in test [6] was 0.00567 (inactive).

Take `FC(F)(F)c1cccc(N2CCN(Cc3cccnc3)CC2)c1`: the cell count in test [1] was found to be 447. Also, the inhibition is -3.8% (inactive) in test [1], -57.5% (inactive) in test [3], 17.4% (inactive) in test [7] and 12.1% (inactive) in test [8]. In addition, the inhibition of aggregation in test [2] is -15.1% (inactive). Further, the figures for the nuclei count in test [2] and in test [3] were 109% and 127%, respectively. In addition, the fluorescence slope in test [4] is -0.505 (inactive). The NADPH fluorescence slope in test [5] was -6.8e-05 (inactive). In test [6], the slope was 0.00521 (inactive).

Take `COc1ccc(C2C(C(=O)NCCN3CCOCC3)c3ccccc3C(=O)N2C2CCCCC2)cc1` (centres undefined): in test [1], the cell count was determined as 334. Moreover, the inhibition is 10.1% (inactive) in test [1], -93.5% (inactive) in test [3], 30.2% (inactive) in test [7] and 26% (inactive) in test [8]. Moreover, the inhibition of aggregation in test [2] is 12.7% (inactive). In addition, the nuclei count in test [2] and in test [3] was 111% throughout. For the same compound, in test [4], the fluorescence slope was -0.611 (inactive). The NADPH fluorescence slope in test [5] is -2.8e-05 (inactive). The slope in test [6] was 0.00399 (inactive).

Regarding `CC(C)C(NC(=O)c1ccccc1NC(=O)c1ccco1)C(=O)O` (centres undefined), the cell count in test [1] turned out to be 368. The inhibition in test [1] was 1.7% (inactive); in test [3] it was -32.6% (inactive); in test [7], 19% (inactive); in test [8] it was 21.5% (inactive). Moreover, the inhibition of aggregation in test [2] is -3.4% (inactive). Moreover, the nuclei count was determined as 103% in test [2] and 115% in test [3]. For the same compound, in test [4], the fluorescence slope was -0.622 (inactive). Besides, in test [5], the NADPH fluorescence slope is -3.3e-05 (inactive). For the same compound, the slope in test [6] is 0.00599 (inactive).

As to `COc1ccc(Oc2nc(Oc3ccc(OC)cc3)nc(Oc3ccc(OC)cc3)n2)cc1`, the cell count in test [1] was 320. Further, the inhibition in test [1] was -5.1% (inactive); in test [3], -4.6% (inactive); in test [7] it was 3.19% (inactive); in test [8], 11.5% (inactive). Further, the inhibition of aggregation in test [2] was -10.7% (inactive). For the same compound, the nuclei count in test [2] was 109%; in test [3] it was 106%. The fluorescence slope in test [4] is -0.536 (inactive). Further, in test [5], the NADPH fluorescence slope is -1.9e-06 (inactive). Also, the slope in test [6] was 0.00755 (inactive).

Regarding `COc1ccccc1S(=O)(=O)Cc1ccc(C(=O)NCCN2CCCCCC2)o1`, the cell count in test [1] amounted to 522. Moreover, the inhibition in test [1] was 13.4% (inactive); in test [3] it was 9% (inactive); in test [7], 11% (inactive); in test [8], 39.3% (inactive). The inhibition of aggregation in test [2] was 15.2% (inactive). Further, the nuclei count in test [2] is 91.6%; in test [3] it was 81.1%. The fluorescence slope in test [4] is -0.588 (inactive). Further, the NADPH fluorescence slope in test [5] was -3.5e-05 (inactive). Further, the slope in test [6] is 0.00667 (inactive).

`Cc1ccc(Cn2ccc(NC(=O)c3cc(-c4cccs4)on3)n2)cc1`: the cell count in test [1] is 407. For the same compound, the inhibition in test [1] was 0.9% (inactive); in test [3], -33.4% (inactive); in test [7] it was -3.96% (inactive); in test [8], -7.39% (inactive). For the same compound, the inhibition of aggregation in test [2] was -11.4% (inactive). In addition, the nuclei count in test [2] is 96.9%; in test [3], 99.3%. In test [4], the fluorescence slope was -0.493 (inactive). Also, the NADPH fluorescence slope in test [5] was -1.8e-05 (inactive). For the same compound, the slope in test [6] is 0.00693 (inactive).

Consider `Cn1c(SCC(=O)Nc2ccc3c(c2)OCO3)nnc1-c1cnccn1`, for which the cell count in test [1] was 656. The inhibition was 6.5% (inactive) in test [1], 46.9% (inactive) in test [3], 12.5% (inactive) in test [7] and 24.2% (inactive) in test [8]. For the same compound, the inhibition of aggregation in test [2] is 3.7% (inactive). The nuclei count in test [2] amounted to 94.2%; in test [3], 91.7%. Further, the fluorescence slope in test [4] was -0.366 (inactive). In test [5], the NADPH fluorescence slope was -5.5e-05 (inactive). For the same compound, in test [6], the slope is 0.00395 (inactive).

As to `Cc1ccc2cc(C(c3nnnn3CC3CCCO3)N3CCCC4(CCCCC4)C3)c(=O)[nH]c2c1` (centres undefined), in test [1], the cell count came to 715. For the same compound, the inhibition is 0.8% (inactive) in test [1], -34% (inactive) in test [3], 10.5% (inactive) in test [7] and 16.9% (inactive) in test [8]. Moreover, the inhibition of aggregation in test [2] is 23.8% (inactive). For the same compound, the nuclei count in test [2] came to 106%; in test [3] it was 112%. For the same compound, the fluorescence slope in test [4] is -0.618 (inactive). In test [5], the NADPH fluorescence slope was -3.7e-05 (inactive). Further, in test [6], the slope is 0.00614 (inactive).

On to `Cn1cccc1Cc1nnc(SCC(=O)Nc2ccc(F)cc2)n1-c1ccc(F)cc1`, for which, in test [1], the cell count was found to be 843. The inhibition in test [1] was 1.4% (inactive); in test [3] it was -45.2% (inactive); in test [7], 10.5% (inactive); in test [8] it was 27.7% (inactive). In test [2], the inhibition of aggregation is -2.2% (inactive). The nuclei count in test [2] was 95.4%; in test [3], 116%. For the same compound, in test [4], the fluorescence slope is -0.592 (inactive). In test [5], the NADPH fluorescence slope was -1.8e-05 (inactive). Also, the slope in test [6] was 0.00531 (inactive).

As for `O=C(O)C1CCCN(S(=O)(=O)c2ccc(Cl)s2)C1` (centres undefined), in test [1], the cell count was determined as 609. The inhibition in test [1] is -7.1% (inactive); in test [3] it was -43.3% (inactive); in test [7], 10.1% (inactive); in test [8] it was 33.8% (inactive). For the same compound, the inhibition of aggregation in test [2] is 13.3% (inactive). In addition, the nuclei count in test [2] worked out at 88.8%; in test [3], 116%. In test [4], the fluorescence slope is -0.558 (inactive). For the same compound, the NADPH fluorescence slope in test [5] is -2.9e-05 (inactive). Moreover, in test [6], the slope was 0.00655 (inactive).

Take `CCc1nnc(NC(=O)c2ccc(S(=O)(=O)N(CC(C)C)CC(C)C)cc2)o1`: the cell count in test [1] came to 415. Besides, the inhibition in test [1] is -1.4% (inactive); in test [3] it was 12.8% (inactive); in test [7], 8.12% (inactive); in test [8] it was 15.2% (inactive). Moreover, the inhibition of aggregation in test [2] was 2.2% (inactive). Moreover, the nuclei count was 94.8% in test [2] and 81.5% in test [3]. In addition, the fluorescence slope in test [4] was -0.507 (inactive). In addition, the NADPH fluorescence slope in test [5] is -1.1e-05 (inactive). Also, the slope in test [6] is 0.00793 (inactive).

Regarding `Cc1[nH]nc2c1C(=O)CC(C)(C)C2`, the cell count in test [1] came out at 416. Besides, the inhibition in test [1] was -4.9% (inactive); in test [3] it was -24.4% (inactive); in test [7], -3.34% (inactive); in test [8], 17.1% (inactive). For the same compound, in test [2], the inhibition of aggregation is -16.7% (inactive). The nuclei count in test [2] turned out to be 118%; in test [3], 117%. In addition, in test [4], the fluorescence slope was -0.347 (inactive). For the same compound, in test [5], the NADPH fluorescence slope is -1.7e-05 (inactive). The slope in test [6] was 0.0065 (inactive).

As to `c1ccc(CSc2nnc(-c3cccs3)n2Cc2ccco2)cc1`, the cell count in test [1] came to 601. For the same compound, the inhibition in test [1] is -13.3% (inactive); in test [3], 51.5% (inactive); in test [7], -8.26% (inactive); in test [8], -9.64% (inactive). Besides, in test [2], the inhibition of aggregation was -3.7% (inactive). Further, the nuclei count in test [2] and in test [3] was 102% throughout. Besides, in test [4], the fluorescence slope is -0.488 (inactive). In test [5], the NADPH fluorescence slope was 3.8e-06 (inactive). Also, the slope in test [6] is 0.00593 (inactive).

Usually inhibition stands for the relative decrease from the control value, in per cent.
